Reference: the OligoGym collection

What follows are sequences tested against VDAC3 (assay: pooled miR-30 sensor sort-seq; sequence = guide strand). Conditions: shRNA.
TAGAGTATTGTCTGTGTTCCAT showed a sensor-assay potency score (higher = more potent) of -0.216. TTCAATCTTCTCATTCACCTTC gave a sensor-assay potency score (higher = more potent) of 0.828. TTGGTTTTCAGGTCTATCTTGA showed a sensor-assay potency score (higher = more potent) of 0.398. For TCTATATCAACATTACTGCCAA, the sensor-assay potency score (higher = more potent) was -0.2. TATCAGTGTAAGCATGACCAGA gave a sensor-assay potency score (higher = more potent) of -0.976. For TTCAGGTCTATCTTGACCATGC, the sensor-assay potency score (higher = more potent) was -0.432. Sequence TCTGGTAGATAGAACCTCCAAA has a sensor-assay potency score (higher = more potent) of -0.313. Sequence TCCTTTGTTGAAGACATCCTTA has a sensor-assay potency score (higher = more potent) of -0.879. TTGTCTGTGTTCCATTTCTGGG showed a sensor-assay potency score (higher = more potent) of -1.15. TTCATTTCTCTTCACTTCCAGG was tested, and the sensor-assay potency score (higher = more potent) was -0.789. TTTCAGGTCTATCTTGACCATG was tested, and the sensor-assay potency score (higher = more potent) was -1.45. TTATATTTGGTTTCTAGGTTGC gave a sensor-assay potency score (higher = more potent) of -0.0958.

What follows are sequences tested against VGLL2 in the same assay as above. Conditions: shRNA.
TATAATCACACTACCTAACAAA was tested, and the sensor-assay potency score (higher = more potent) was -1.39. For TTAAACATAACTCAGTCTTTGG, the sensor-assay potency score (higher = more potent) was -0.689. Sequence TTGTCTAACAACAGCTGCATTT has a sensor-assay potency score (higher = more potent) of -1.41.
